Among all 360,000 compounds or so, about 25,000 (6.9%) were called active. About 9% were inconclusive and are not listed. Calls come from the whole dose curve; as a rule, active = well fitted inhibition curve with a large enough effect; inconclusive = small, poorly fitted or top-dose-only effect; inactive = flat fitted curve, though single readings scatter. What follows is part of a selection rich in actives, with near analogues and random picks from the rest.
Target: Luciferin 4-monooxygenase (Photinus pyralis) (UniProt P08659)
Sequence (P08659 whole entry, looked up): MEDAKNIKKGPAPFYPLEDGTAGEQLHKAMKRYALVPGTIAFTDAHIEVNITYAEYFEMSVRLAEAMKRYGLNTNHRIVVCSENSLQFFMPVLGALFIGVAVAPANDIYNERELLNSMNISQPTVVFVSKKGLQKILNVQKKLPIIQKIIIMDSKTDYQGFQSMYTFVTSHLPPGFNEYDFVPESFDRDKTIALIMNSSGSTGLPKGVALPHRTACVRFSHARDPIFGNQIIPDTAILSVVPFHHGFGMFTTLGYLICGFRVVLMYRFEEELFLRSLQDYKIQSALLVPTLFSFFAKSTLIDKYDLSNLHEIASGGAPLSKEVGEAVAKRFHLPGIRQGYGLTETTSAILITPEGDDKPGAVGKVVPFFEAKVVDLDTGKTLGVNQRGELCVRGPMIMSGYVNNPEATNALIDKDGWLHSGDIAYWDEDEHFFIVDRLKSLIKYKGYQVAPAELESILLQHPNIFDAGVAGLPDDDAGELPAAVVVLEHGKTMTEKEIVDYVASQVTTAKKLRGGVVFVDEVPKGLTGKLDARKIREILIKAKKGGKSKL
Assay: qHTS profiling assay for firefly luciferase inhibitor/activator using purifed enzyme and Km concentrations of substrates (counterscreen for miR-21 project); note: nearly all actives have a fitted effect of over 55% in size;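 for activity change, negative = inhibition: plate controls were vehicle for no effect and reference inhibitor for full effect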
Details: purified FLuc, luminescence inhibition; series mostly up to 57.5 µM; activity change, negative = inhibition: at the top concentration
Method in brief: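 Biochemical qHTS of compounds, final roughly 60 µM downward over six points, against 10 nM purified firefly luciferase using Km concentrations of substrates (10 uM D-luciferin, 10 uM ATP) in Tris acetate pH 7.5 buffer; luminescence output.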
Potency is the fitted concentration of half-maximal effect.

Row | SMILES | activity change, negative = inhibition | Potency
1 | O=c1c(-c2ccccc2)coc2cc(O)ccc12 | – | 15.1 µM (active)
2 | Cc1ccc(COc2ccc(/C=N/NC(=O)CN3CCCCC3)cc2)cc1 | -13.2% (inactive) | –
3 | CCOc1ccc(NC(=O)COC(=O)C2CCC(=O)N2)c([N+](=O)[O-])c1 (stereo not given) | -10.7% (inactive) | –
4 | CCn1c(=O)c(=O)n(CC)c2cc(N3CCCCC3)c(NC(=O)c3cccc(F)c3)cc21 | 4.07% (inactive) | –
5 | O=C1c2ccccc2NC(c2ccc(-c3cccc(Cl)c3)o2)N1O (stereo not given) | – | 10.7 µM (active)
6 | COc1ccc2nc(Nc3nc4cc5c(cc4s3)OCCO5)sc2c1 | – | 9.53 µM (active)
7 | COc1ccc(C2C(=O)N(C3CCCCC3)CC(=O)N2Cc2ccccc2Cl)cc1OC (stereo not given) | -7.49% (inactive) | –
8 | C/C(=N\NC(=S)Nc1ccc(C)cc1)c1cc2ccccc2o1 | – | 12 µM (active)
9 | CC12C(=O)N(c3ccccc3)C(=O)C1C(c1ccccc1)N1CCCN12 (stereo not given) | 0.0847% (inactive) | –
10 | O=C(NCCN1CCOCC1)c1cccc(S(=O)(=O)Nc2ccc(F)cc2)c1 | 3.82% (inactive) | –
11 | COCCOC(=O)c1[nH]c2c(c1C)C(=O)CC(c1ccc(OC)cc1)C2 (stereo not given) | 2.45% (inactive) | –
12 | COc1ccc(NC(=O)C2CCC(CNS(=O)(=O)c3csc(C(N)=O)c3)CC2)cc1OC (stereo not given) | -0.339% (inactive) | –
13 | Cc1sc2nc(CC(N)=O)[nH]c(=O)c2c1-c1ccccc1 | 2.11% (inactive) | –
14 | COc1ccc(Cl)cc1S(=O)(=O)N1CCC(c2ccncc2)CC1 | -1.34% (inactive) | –
15 | CCCc1cc(-c2n[nH]c(=S)n2CC)c2ccccc2n1 | -8.46% (inactive) | –
16 | COc1cc(C2c3c(oc4ccccc4c3=O)C(=O)N2c2nc(C)c(C)s2)ccc1O (stereo not given) | -4.51% (inactive) | –
17 | CCC(=O)Nc1cccc(-c2nc3cc(C)ccc3o2)c1 | – | 2.69 µM (active)
18 | C/C(=N\NC(=O)Cc1ccccc1[N+](=O)[O-])c1cccnc1 | – | 15.1 µM (active)
19 | CC(=O)Nc1ccc(S(=O)(=O)NC2(C(F)(F)F)C(=O)NC(C)=C2C#N)cc1 (stereo not given) | -3.82% (inactive) | –
20 | CC(=O)Nc1ccccc1NC(=O)c1cc(C)cc(C)c1 | 3.27% (inactive) | –
21 | Cc1ccccc1CN1CCC(CNC(=O)c2c(C)oc3ncnc(N4CCCCC4)c23)CC1 | -3.54% (inactive) | –
22 | COc1cccc(C(=O)N/N=C(\C)c2cccc(NC(=O)c3ccc(F)cc3)c2)c1OC | – | 13.5 µM (active)
23 | CC(=O)Nc1ccc(S(=O)(=O)N2CCN(S(=O)(=O)c3cccs3)CC2)cc1 | -1.89% (inactive) | –
24 | CC(C)(C)OC(=O)Nc1ccc([C@@H](NC(=O)OC(C)(C)C)C(=O)OC(C)(C)C)cc1 | 2.72% (inactive) | –
25 | COc1cccc(NC(=O)Nc2ccc3c(c2)N(C)C(=O)c2ccccc2S3)c1 | 1.22% (inactive) | –

Row | SMILES | activity change, negative = inhibition | Potency
26 | COc1ccc(-c2cn3c(C)c(C(=O)Nc4cc(C)cc(C)c4)sc3n2)cc1 | -3.09% (inactive) | –
27 | C=CCNC(=O)/C=C/c1ccc(C(C)C)cc1 | – | 19 µM (active)
28 | COc1ccc(OC)c(/C=N/NC(=O)CSc2nnc(C)n2-c2ccccc2)c1 | -6.59% (inactive) | –
29 | O=C(CCc1nnc2ccc(NCc3ccco3)nn12)Nc1cc(F)ccc1F | -1.74% (inactive) | –
30 | CCCOC(=O)Nc1ccccc1C(N)=O | 3.69% (inactive) | –
31 | CCNC(=O)CC1C(=O)N(c2ccc(OC)cc2)C(=O)N1CCOC (stereo not given) | -1.18% (inactive) | –
32 | Cn1c(=O)[nH]c(=O)c2c1nc(CN1CCN(c3ccccc3F)CC1)n2CCc1ccccc1 | 1.71% (inactive) | –
33 | Cc1nn(C)cc1/C=N/NC(=O)c1sc2ccccc2c1Cl | – | 26.9 µM (active)
34 | CCc1nc2sc(C(=O)O)c(N)c2c2c1CCCC2 | -2.9% (inactive) | –
35 | Cc1ccc(C(=O)CSc2nc3ccccc3c(=O)n2N)o1 | – | 12 µM (active)
36 | COc1ccc(NC(=S)N2N=CCC2c2ccccc2)cc1 (stereo not given) | – | 4.78 µM (active)
37 | CCN(CC)CCNc1ncnc2c1cnn2-c1cc(Cl)ccc1C | -3.56% (inactive) | –
38 | Cc1c(Cl)cccc1-c1ccc(CNCCCSc2nnnn2C)o1 | -8.45% (inactive) | –
39 | Cc1ccc(C(=O)COC(=O)c2cccc(N3C(=O)c4c(C)nc5ccccc5c4C3=O)c2)cc1C | – | 2.69 µM (active)
40 | O=C(Nc1ccc(Cl)cc1)c1ccsn1 | – | 12 µM (active)
41 | CN1C(=O)/C(=C/c2ccco2)SC1=Nc1cccc(C(=O)O)c1 | -13.8% (inactive) | –
42 | Cc1cc(C(=O)Nc2ccc(C)c(S(=O)(=O)N3CCOCC3)c2)c2ccccc2n1 | -0.289% (inactive) | –
43 | CC(C)COC(=O)c1ccc(NC(=O)C2C3C=CC(C3)C2C(=O)O)cc1 (stereo not given) | – | 19 µM (active)
44 | Cc1cccc(NC(=O)CN2CCN(C(=O)C3CCN(C(=O)/C=C/c4ccccc4)CC3)CC2)c1C | -18.8% (inactive) | –
45 | CC(NC(=O)CCc1cn(Cc2ccccc2Cl)c2ccccc12)c1ccccc1 (stereo not given) | 6.58% (inactive) | –
46 | C[C@@H]1O[C@@H](OC[C@H]2O[C@@H](Oc3c(-c4ccc(O)cc4)oc4cc(O)cc(O)c4c3=O)[C@H](O)[C@@H](O)[C@@H]2O)[C@H](O)[C@H](O)[C@H]1O | 3.05% (inactive) | –
47 | O=S(=O)(NC1CCN(S(=O)(=O)c2ccc3c(c2)OCCO3)CC1)c1c(F)cccc1F | -2.54% (inactive) | –
48 | CC(=O)Oc1cccc(C(=O)Nc2ccccc2NC(=O)c2cccc(OC(C)=O)c2)c1 | -0.563% (inactive) | –
49 | Cc1nnc(N/N=C/c2ccccn2)[nH]c1=O | -4.55% (inactive) | –
50 | CCCCC(CC)CNC(=O)C1CCN(S(=O)(=O)c2cccc3nsnc23)CC1 (stereo not given) | -6.3% (inactive) | –

Row | SMILES | activity change, negative = inhibition | Potency
51 | CCC(C)Sc1nnc(-c2c[nH]c3ccccc23)n1CCOC (stereo not given) | -6.48% (inactive) | –
52 | COc1ccc(OC)c(NC(=O)c2sc3nc(C)cc(C)c3c2N)c1 | -0.687% (inactive) | –
53 | CCc1ccccc1NC(=O)c1ccc(F)c(S(=O)(=O)NC2CCCCCC2)c1 | -2.22% (inactive) | –
54 | Cn1c(=O)nc2n(-c3ccc(Br)cc3)c3cccc(Cl)c3cc-2c1=O | -1.13% (inactive) | –
55 | CCOC(=O)COc1cc(O)c2c(=O)cc(-c3ccccc3)oc2c1 | -14.3% (inactive) | –
56 | Brc1ccc(C2CC(c3ccccc3)=Nc3ccccc3N2)cc1 (stereo not given) | – | 26.9 µM (active)
57 | Cc1cc(C)cc(-n2ccnc2SCC(=O)Nc2nc3ccccc3s2)c1 | -12.5% (inactive) | –
58 | O=C(Nc1ccc(S(=O)(=O)N2CCCC2)cc1Cl)C1=COCCO1 | -1.32% (inactive) | –
59 | CCCCN(C(=O)C1=NN(c2cc(C)ccc2C)C(=O)CC1)c1c(N)n(CCC)c(=O)[nH]c1=O | -0.555% (inactive) | –
60 | CCOc1ccc2nc(/N=C/c3nc(-c4ccccc4)oc3O)sc2c1 | 2.17% (inactive) | –
61 | Cc1ccc(OCC(=O)OCc2cc(=O)n3nc(C4CC4)sc3n2)cc1C | -5.73% (inactive) | –
62 | O=C(Nc1ccc(Cl)cc1)Nc1nnc(/C=C/c2ccccc2)s1 | -2.18% (inactive) | –
63 | COC(=O)C1=CO[C@@H](O[C@@H]2O[C@H](CO)[C@@H](O)[C@H](O)[C@H]2O)C2C1C[C@H](O)[C@@H]2C (stereo not given in full) | -0.138% (inactive) | –
64 | CC(=O)Nc1ccc(NC(=O)CCN2C(=O)C3CC=CCC3C2=O)cc1 (stereo not given) | 4.45% (inactive) | –
65 | Cn1nc(-c2ccccc2)c(-c2nc(-c3ccc(Cl)cc3)no2)c1Cl | -2.68% (inactive) | –
66 | O=C(CCNC(=O)c1ccccc1Cl)NCc1ccco1 | 1.33% (inactive) | –
67 | O=c1c2ccccc2nc2n1C1(CCCCC1)Cc1ccccc1-2 | -1.54% (inactive) | –
68 | Cc1cccc(N2CCN(C(=O)c3ccc4c(c3)CCN4S(=O)(=O)c3ccccc3)CC2)c1C | -1.27% (inactive) | –
69 | CCOc1ccc(OCC)c(Nc2nc3ccccc3n3nnnc23)c1 | -4.04% (inactive) | –
70 | Cc1cccc(NC(=O)CSc2nnc(CNC(=O)c3cccc(C)c3)n2-c2ccccc2)c1 | -10.2% (inactive) | –
71 | COc1ccc(NC(=O)CN2C(=O)CSC2=O)cc1 | -17.3% (inactive) | –
72 | Cc1c(Cl)cccc1NC(=O)C1CCCN(C(=O)c2cnn(-c3ccccc3)c2-n2cccc2)C1 (stereo not given) | -17.5% (inactive) | –
73 | O=C(Cn1[nH]c(=O)c2ccccc2c1=O)Nc1cccc(-c2nnc3n2CCCCC3)c1 | -0.0091% (inactive) | –
74 | O=c1[nH]c2cccnc2n1-c1ccc([N+](=O)[O-])cc1 | -0.226% (inactive) | –
75 | CCCCN=C1C([N+](=O)[O-])=CC=C2C1=NC1(CCCCC1)N2O | -11% (inactive) | –

Row | SMILES | activity change, negative = inhibition | Potency
76 | CC(C)(C)c1cc2cccnc2n1Cc1ccccc1 | -1.13% (inactive) | –
77 | Cc1ccc(NC(=O)C(C)OC(=O)Cc2c[nH]c3ccccc23)cc1S(=O)(=O)N1CCOCC1 (stereo not given) | -1.54% (inactive) | –
78 | CC(=O)c1ccc2c(c1)OCCOCCOc1ccc(C(C)=O)cc1OCCOCCO2 | -0.182% (inactive) | –
79 | Cc1ccc(NC(=O)CSc2nc3c([nH]c4ccccc43)c(=O)n2-c2ccccc2)c(C)c1 | -2.12% (inactive) | –
80 | O=C1/C(=C/c2ccc3c(c2)OCO3)Oc2cc(OCC(=O)N3CC(O)C[C@H]3C(=O)O)ccc21 (stereo not given in full) | – | 0.757 µM (active)
81 | O=C(NCc1ccccc1)c1cccc(NC(=O)N2CCSc3ncccc32)c1 | 2.63% (inactive) | –
82 | COc1ccccc1OCCCC(=O)Nc1ccc2c(c1)OCCO2 | -18.1% (inactive) | –
83 | COc1cccc(CNc2nccn(-c3ccc(OC)c(OC)c3)c2=O)c1 | -2.32% (inactive) | –
84 | COC(=O)c1cccc(Cn2nnc3sc4c(c3c2=O)CCC(C(C)(C)C)C4)c1 (stereo not given) | 6.43% (inactive) | –
85 | COC(=O)c1ccccc1NC(=O)C(Cc1ccccc1)N1Cc2ccccc2C1=O (stereo not given) | -3.18% (inactive) | –
86 | O=C(O)c1cccc(N=NN2CCCCCC2)c1 | – | 6.75 µM (active)
87 | CN(C)C(CNC(=O)c1cccc(C#N)c1)c1ccco1 (stereo not given) | -2.34% (inactive) | –
88 | CCn1cc2nc(SCc3ccccc3Cl)n(CCc3ccccc3)c(=O)c2n1 | -10.6% (inactive) | –
89 | Cc1cnc(CN(C)C(=O)C2CCC(=O)N(CCc3cccc(F)c3)C2)[nH]1 (stereo not given) | 0.959% (inactive) | –
90 | Cc1ccc(OCC(=O)Nn2cnc3ccccc32)cc1 | 5.06% (inactive) | –
91 | CCCn1nc(NS(=O)(=O)c2ccc(F)cc2)c2cc3ccccc3nc21 | 1.89% (inactive) | –
92 | CCc1cccc(NC(=O)CCC(=O)O)c1 | -1.25% (inactive) | –
93 | Cc1ccc(C(=O)NNC(=O)c2cc3cc4ccccc4nc3s2)cc1 | 2.41% (inactive) | –
94 | CCC(=O)N1CCc2cc(Br)cc(S(=O)(=O)CCC(=O)NCc3ccccc3OC)c21 | -9.49% (inactive) | –
95 | COc1ccc(OCc2cccc(C(=O)N3CCCC3)c2)cc1 | – | 8.49 µM (active)
96 | O=C(c1ccc2c(c1)N(Cc1ccccc1)C(=O)c1ccccc1S2(=O)=O)N1CCCC1 | -5.91% (inactive) | –
97 | C[C@H](NC(=O)c1[nH]cnc1C(=O)Nc1nccs1)c1ccccc1 | -2.61% (inactive) | –
98 | Cn1nnc2cc(C(=O)NCCC3=CCCCC3)ccc21 | – | 5.36 µM (active)
99 | Cc1cc(=O)oc2ccc(OCC(=O)O)cc12 | 5.63% (inactive) | –
100 | O=C(/C=C/c1ccc(F)cc1)NCCNC(=O)/C=C/c1ccc(F)cc1 | 0.42% (inactive) | –
